KCNH2 WT inh: qHTS for Inhibitors of KCHN2 3.1: Wildtype qHTS | activity change, % at 1.84 µM | Voltage-gated inwardly rectifying potassium channel KCNH2 (Homo sapiens), Q12809 | 340,000 compounds, 0.37% hits | AID 720551, 2013 | U2OS, BacMam KCNH2, thallium flux FluxOr; hits give low values;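 active means maximum activity change below -70%; inconclusive means maximum activity change between -70% and -50%; inactive means maximum activity change above -50%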
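U2OS cells transduced with wild-type KCNH2 virus are loaded with FluxOr dye for 45 min, and thallium flux is measured in kinetic reads before and after stimulation buffer. Rate constants are normalized to DMSO controls.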
KCNH2 3.1 inh: qHTS for Inhibitors of KCHN2 3.1: Mutant qHTS; Potassium voltage-gated channel subfamily H member 2, brain isoform KCNH2 3.1 (human); U2OS KCNH2 3.1, thallium flux FluxOr; hits give low values; activity change, % (tested at about 1.8 µM); 340,000 compounds, 0.95% hits; AID 720553, 2013;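 active means maximum activity change below -70%; inconclusive means maximum activity change from -70% to -50%; inactive means maximum activity change above -50%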;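 further: thallium influx rate constant from kinetic fluorescence after stimulation buffer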
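Measured as rate of thallium-driven FluxOr signal in transduced U2OS cells carrying the 3.1 channel, read kinetically for 2 min upon stimulation; values are rate constants scaled to DMSO control wells.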
PLK1 PBD inh: qHTS for Inhibitors of PLK1-PDB (polo-like kinase 1 - polo-box domain): Primary Screen; Serine/threonine-protein kinase PLK1 (Homo sapiens), P53350; Plk1 PBD binding of FITC phosphopeptide, fluorescence polarization; Potency, µM, most hits filed as inhibitors; 360,000 compounds, 2.8% hits; further: series mostly up to about 57 µM; nearly all actives have a fitted effect of over 65% in size
MBNL1 CUG block: qHTS Assay for Inhibitors of MBNL1-poly(CUG) RNA binding; 280,000 compounds, 0.036% hits; Potency, µM (doses to about 57.5 µM), most hits filed as inhibitors; TR-FRET MBNL1-His/biotin-(CUG)12 binding, 665/545 ratio; Muscleblind-like protein 1 (Homo sapiens), Q9NR56; active means well fitted inhibition curve with a large enough effect in the signal ratio, with a control signal flat, not every such curve was filed as active; inconclusive means small, poorly fitted or top-dose-only effect, or effect the other way, or a change in a side signal; inactive means no such curve, though single readings can be large or run the other way; the % refers to the signal ratio
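Compounds (final 92 nM to 58 uM) are added to His-tagged MBNL1 and biotin-(CUG)12, then terbium anti-His antibody and streptavidin-XL665 (5 nM final). After 60 min at room temperature, the 665/545 nm ratio is read.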
CBFb-RUNX1 inh: qHTS Assay for Compounds Blocking the Interaction Between CBF-beta and RUNX1 for the Treatment of Acute Myeloid Leukemia; Runt-related transcription factor 1 (Homo sapiens) + Core-binding factor subunit beta …; AlphaScreen CBFb-His/RUNX1-biotin binding, biochemical; Potency, µM (doses to about 59.8 µM), hits mostly inhibitors; 230,000 tested, under 10 active; AID 1477, 2009
Target sequence (Q01196 whole entry, looked up): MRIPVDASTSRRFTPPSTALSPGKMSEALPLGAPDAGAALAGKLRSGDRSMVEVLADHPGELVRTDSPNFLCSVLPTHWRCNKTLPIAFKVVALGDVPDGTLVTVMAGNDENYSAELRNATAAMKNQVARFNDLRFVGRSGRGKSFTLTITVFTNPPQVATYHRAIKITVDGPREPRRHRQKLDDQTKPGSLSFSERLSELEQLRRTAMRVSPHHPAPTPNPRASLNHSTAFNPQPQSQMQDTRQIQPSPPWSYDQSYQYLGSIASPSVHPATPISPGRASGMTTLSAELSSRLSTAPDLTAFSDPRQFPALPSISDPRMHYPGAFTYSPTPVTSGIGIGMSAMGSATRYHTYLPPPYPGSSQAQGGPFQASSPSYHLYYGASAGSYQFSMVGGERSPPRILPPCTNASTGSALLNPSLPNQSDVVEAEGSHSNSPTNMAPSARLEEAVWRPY
Target sequence (Q13951 whole entry, looked up): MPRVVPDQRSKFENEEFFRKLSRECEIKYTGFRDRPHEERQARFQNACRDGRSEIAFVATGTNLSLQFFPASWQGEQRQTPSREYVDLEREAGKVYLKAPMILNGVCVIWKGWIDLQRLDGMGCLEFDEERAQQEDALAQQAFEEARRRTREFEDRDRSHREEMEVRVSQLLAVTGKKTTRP
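His-tagged CBF-beta and biotinylated RUNX1 (30 nM each) were premixed 20 min at room temperature, exposed to compound for 15 min, then given nickel-chelate and streptavidin AlphaScreen beads (50 ng each). After 90 min, AlphaScreen signal was read.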
VDR inhibitor: Inhibitors of the vitamin D receptor (VDR): qHTS. Potency, µM, hits mostly inhibitors. 400,000 compounds, 0.93% hits. AID 504847, 2011. VDR-SRC2-3 peptide fluorescence polarization, 2 h. Vitamin D3 receptor (Homo sapiens), P11473
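VDR–SRC2-3 interaction, FP format. Cmpds 23 nl via pintool, brief spin, 2 h ambient incubation.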
A number is an active result; i = inactive; ? = inconclusive; nt = no result shown; [ ] = dose if it differs, or a comment. Rows were chosen to be rich in hits. Some 3.8% of all compounds tested hit in one or more screens of this group. Unless noted, the call rests on the fitted dose curve; in most records, active means well fitted curve in the direction sought with a large enough effect; inconclusive means small, poorly fitted or top-dose-only effect, or another doubt; inactive means no such curve, though single readings can be large; an effect the other way counts as inactive or inconclusive.

SMILES	KCNH2 WT inh	KCNH2 3.1 inh	PLK1 PBD inh	MBNL1 CUG block	CBFb-RUNX1 inh	VDR inhibitor
CC(=O)C(=O)O	nt	nt	nt	nt	i	i
Cc1ccc2ccc(C(Nc3ccccn3)c3ccccc3)c(O)c2n1 (stereo unspecified)	i	?	?	i	i	?
Cc1ccc(C(=O)NNC(=O)C2CCN(S(=O)(=O)c3ccc(C)cc3)CC2)cc1	i	i	i	i	i	i
CCn1c(COc2cccc(C)c2)nnc1SCC(=O)NC1CCCC1	i	i	30µM	i	nt	?
COc1cccc2sc3cc(NCc4ccc(C)o4)ccc3c(=O)c12	i	i	i	nt	nt	89.1µM
COCc1cc(C)n(CC(=O)OC)c(=O)c1C#N	i	i	i	i	i	i
C=CCNC(=O)Nc1ccc2nc(C)sc2c1	i	i	i	32µM	i	i
COC(=O)Cc1c(C)nc2nc(NCc3ccc(Br)cc3)[nH]n2c1=O	nt	nt	nt	nt	nt	i
Cc1cc(NC(=O)CCN2CCN(C/C=C/c3ccccc3)CC2)ccc1Br	i	-107.8	i	i	nt	i
CCOc1ccc(-c2nc3c(C#N)c[nH]n3c2NC2CCCC2)cc1	nt	nt	nt	nt	nt	i
CCc1ccc(NC(=O)C2CCCN(S(=O)(=O)c3c(C)noc3/C=C/N(C)C)C2)cc1 (stereo unspecified)	nt	nt	nt	nt	nt	i
N#C/C(=C\c1ccccc1C(F)(F)F)C(=O)Nc1ccccc1	i	-176.7	i	nt	i	?
O=C(NC1CCCCCC1)c1cccs1	-83.2	i	i	i	i	i
CCOc1cc(C(=O)NCC(c2ccc(N(C)C)cc2)N2CCOCC2)cc(OCC)c1OCC (stereo unspecified)	nt	nt	nt	nt	nt	i
COC(C[C@@H](O)C[C@@H](O)[C@@H](C)OCc1ccccc1)OC	i	-221.7	i	nt	nt	i
Cc1ccc(NS(=O)(=O)c2cc3[nH]c(=O)c(=O)[nH]c3cc2C)cc1N(C)C	nt	nt	nt	nt	nt	i
CCOC(=O)c1ccc2oc(=O)n(Cc3ccccc3)c2c1	nt	nt	nt	nt	nt	i
O=C(NCCc1ccccc1)c1cnc2ccccc2n1	i	i	i	?	nt	i
NC(=O)c1cccnc1Oc1cccc(Cl)c1	i	i	27µM	i	i	?
NC(=O)c1cc[n+](CC(=O)c2ccc(NC(=O)c3ccccc3)cc2)cc1	nt	i	24µM	?	i	?
O=c1c(CO)cc(CO)cc(CO)c1O	i	i	i	i	?	i
COC(=O)C1=C(C)NC(=O)NC1c1ccc(-c2ccccc2Cl)o1 (stereo unspecified)	i	i	18.9µM	i	i	i
Nc1n[nH]c(=S)n1/N=C1/C(=O)Nc2ccccc21	i	i	27µM	?	i	?
O=S(=O)(Nc1cccc(C(F)(F)F)c1)c1cnc[nH]1	i	i	i	i	i	i
COc1ccc(OC)c(NC(=O)c2oc3c(c2C)-c2nn(Cc4ccc(Cl)cc4)cc2CC3)c1	nt	nt	nt	nt	nt	i
SMILES	KCNH2 WT inh	KCNH2 3.1 inh	PLK1 PBD inh	MBNL1 CUG block	CBFb-RUNX1 inh	VDR inhibitor
O=C(Cn1nnc(-c2ccccc2F)n1)N1CCCCC1	i	-134	i	i	nt	i
O=C(NNc1ccccc1[N+](=O)[O-])Nc1cccc(Cl)c1	i	i	21µM	?	?	79µM
COc1cc(O)c(C(=O)/C=C/c2ccccc2)c(O)c1	nt	nt	nt	nt	i[13.1 µM]	nt
O=C(O)c1ccccc1N(c1ccccc1)c1ccccc1	i	i	i	nt	nt	35µM
C/[N+]([O-])=C\CC(=O)c1ccc(-c2ccccc2)cc1	i	i	21.2µM	nt	i	i
CCCN(CCC)S(=O)(=O)c1ccc(C(=O)OCCN2C(=O)c3cccc4c(N5CCOCC5)ccc(c34)C2=O)cc1	i	i	15µM	i[11.5 µM]	i	i
O=C1C(=O)N(CCCn2ccnc2)C(c2cccc(Br)c2)/C1=C(\O)c1ccc2c(c1)OCCO2 (stereo unspecified)	i	i	29.9µM	i	nt	i
COc1ccc(NC(C)=O)cc1S(=O)(=O)N1CCN(C(=O)c2ccccc2F)CC1	i	i	i	i	i	i
Cc1ccc(Sc2c(C)nn(C(C)(C)C)c2OC(=O)CC(C)C)cc1	nt	nt	nt	nt	nt	i
C(=N\Nc1nncc2ccccc12)/c1ccccn1	i	i	i	?	nt	i
Cc1ccc(/C=C2\SC(=S)N(CCCC(=O)Nc3ccc(O)cc3)C2=O)cc1	i	i	i	i	i	i
C=C/C(C)=C/C[C@H]1C(=C)CCC2[C@](C)(C(=O)O)CCC[C@@]21C (stereo partly specified)	i	i	19µM	nt	nt	i
COC(=O)c1ccc(N2C(=O)CC(Sc3n[nH]c(C)n3)C2=O)cc1 (stereo unspecified)	i	i	3.36µM	i	i	i
CC(=O)NC(c1ccccc1)c1cc(Cl)c2cccnc2c1O (stereo unspecified)	i	i	i	i	nt	i
O=C(Sc1cccc2cccnc12)c1ccc(F)cc1	nt	nt	nt	i	nt	nt
CN1CCN(Cc2c(O)ccc3cc(Br)ccc23)CC1	i	i	23.8µM	i	i	?
Cc1cc(-c2ccc(C)c(S(=O)(=O)NCc3cccs3)c2)on1	nt	nt	nt	nt	nt	i
Cc1cc(OCCn2cc(C(=O)c3cccs3)c3ccccc32)ccc1Cl	nt	nt	nt	nt	nt	i
CCC(CC)c1nnc(NC(=O)COc2ccc3c(c2)OCO3)s1	i	i	13.4µM	i	nt	79.4µM
COc1cc2c(cc1NC(=O)/C=C/c1cc(OC)c(OC)c(OC)c1)oc1ccccc12	i	-87	i	i	i	i
O=C(NC1CC1)c1nc(Cn2cc([N+](=O)[O-])cn2)no1	-73	i	i	i	nt	i
CC1CCN(C(=O)/C(=C/c2ccccc2Cl)c2ccccc2)CC1	i	i	i	i	i	i
O=S(=O)(NC1CC2CCC1C2)c1ccc(Br)s1 (stereo unspecified)	i	i	3.4µM	i	i	i
C=C1C(=O)O[C@@H]2[C@@H]1CC/C(C)=C\CC[C@@]1(C)O[C@H]21	nt	nt	nt	nt	i	?

Compound activity deposited in PubChem by National Center for Advancing Translational Sciences (NCATS).
